The values below come from PubChem BioAssay (EPA / NIEHS).

Read-out in assay [1]: Secreted IgG (sIgG), gene 3500
As to the kind of experiment: BSK_BT_sIgG: BioMAP Diversity Plus: BT Assay for Secreted IgG (sIgG) Biomarker Activity (AID 2284226). The note with it: primary human B cells with PBMC. The gist of the method: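 Human B cell/PBMC co-culture; compound exposure 24 h; sIgG by ELISA; gain-of-signal fit vs DMSO baseline.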

A short description of assay [2]: BSK_BT_Bcell_Proliferation: Viability Assessment in the BioMAP Diversity Plus: BT Assay for B cell Proliferation (AID 2284227). The conditions noted are these: primary human B cells with PBMC. The gist of the method:
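Using a human primary B cell–PBMC co-culture, the assay measures total protein by sulforhodamine B absorbance as a gauge of proliferation after 72 h. Analysis followed the positive fitting direction with DMSO as baseline.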

Read-out in assay [3]: Interleukin 6 (IL6), IL6 (gene 3569)
The assay is described as follows: BSK_BT_xIL6: BioMAP Diversity Plus: BT Assay for Interleukin 6 (IL6) Biomarker Activity (AID 2284228). The note with it: primary human B cells with PBMC. The essentials:
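Readout: secreted IL-6 via Luminex xMAP multiplex, 24 h post-dosing. System: primary human B cells co-cultured with PBMC. Signal change scored relative to DMSO vehicle, positive fitting direction.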

Read-out in assay [4]: Interleukin 17A (IL17A), IL17A (gene 3605)
The assay is described as follows: BSK_BT_xIL17A: BioMAP Diversity Plus: BT Assay for Interleukin 17A (IL17A) Biomarker Activity (AID 2284229). The conditions noted are these: primary human B cells with PBMC. The gist of the method:
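Luminex xMAP readout of secreted IL-17A; human B cell + PBMC co-culture; 24 h post-dose; positive-direction fit vs DMSO negative control.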

Read-out in assay [5]: Tumor necrosis factor (Homo sapiens) (UniProt P01375)
As to the kind of experiment: BSK_BT_xTNFa: BioMAP Diversity Plus: BT Assay for Tumor necrosis factor alpha (TNF-alpha) Biomarker Activity (AID 2284230). The note with it: primary human B cells with PBMC. The gist of the method:
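Endpoint derived in the positive direction versus DMSO vehicle. Cells: B cells together with PBMC, exposed 24 h before TNF-alpha in the medium was read on the Luminex xMAP platform.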

Read-out in assay [6]: Vascular cell adhesion molecule 1 (VCAM1), VCAM1 (gene 7412)
The assay is described as follows: BSK_MyoF_VCAM1: BioMAP Diversity Plus: MyoF Assay for Vascular cell adhesion molecule 1 (VCAM1) Biomarker Activity (AID 2284231). The conditions noted are these: primary human lung fibroblasts. The gist of the method:
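MyoF system, lung fibroblasts; 24 h post-dose; VCAM-1 by ELISA; gain-of-signal fit vs DMSO baseline.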

Assay [7] in a line: UKN4_HCS_LUHMES_cell_viability: Viability Assessment in the University of Konstanz (UKN) Leist Lab Neurite Outgrowth Assay in human LUHMES cells (UKN4) (AID 2284232). The essentials:
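Day-2 differentiated LUHMES, 30000 cells/well, dosed ~30 min–2 h post-seeding; 24 h treatment incl. staining; Hoechst H-33342 + calcein-AM at 23.5 h; HCS imaging; DMSO-normalized, bidirectional fit.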

Assay [8] in a line: UKN2_HCS_IMR90_cell_viability: Viability Assessment in the University of Konstanz (UKN) Leist Lab Neural Crest Cell Migration Assay in human induced IMR90 Pluripotent Stem Cells (UKN2) (AID 2284233).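 Further: cells exposed to compound for 24 h after a 24 h migration phase.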 The gist of the method: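 Viability read as calcein-AM fluorescence by high-content imaging, Hoechst co-stain, 30 min. Human iPSC (IMR90) neural crest cells had migrated 24 h into stopper-defined gaps before 24 h chemical exposure. Fitted bidirectionally relative to DMSO.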

Assay [9] in a line: TAMU_HCS_1.5hr_SingleDonor1434_Cytotoxicity: Cytotoxicity Assessment using High-content Screening (HCS) Fluorescent Imaging for the Texas A&M University (TAMU) 1.5-hr Human Induced Pluripotent Stem Cell (iPSC)-derived Cardiotoxicity Assay (AID 2284234; active means hit-call score of the fitted dose curve at least 0.9, where 1 is the maximum). The essentials:
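Nuclear counts from Hoechst 33342 imaging define cytotoxicity here, with EC10 (10% cell-count loss relative to DMSO) as point of departure. iPSC cardiomyocytes received 0.2-100 uM test chemical in 0.5% DMSO for 1.5 h at 37 C.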

The nature of assay [10]: TAMU_PeakParms_SingleDonor1434_QT: Texas A&M University (TAMU) 1.5-hr Human Induced Pluripotent Stem Cell (iPSC)-derived Cardiomyocytes Calcium (Ca+2) Flux Assay for Cardiotoxicity: QT (decay-rise ratio) (AID 2284235; active means hit-call score of the fitted dose curve at least 0.9, where 1 is the maximum). The essentials:
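Decay/rise ratio of calcium-flux fluorescence scored after 90 min exposure (37C) of donor 1434 iPSC cardiomyocytes to 0.2–100 uM (0.5% DMSO). Beat-cessation and severe-notch points removed; POD is EC05, a 5% rise over DMSO.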

Several values for one entry are separate records, joined by “and”; a condition that tells them apart may be missing. Identical values can stand only once. Results filed as inconclusive are left out. Activity calls are given as the source filed them. How the source made its calls, unless noted: active means hit-call score of the fitted dose curve at least 0.9, where 1 is the maximum; inactive means score below 0.9.

What is called AC50 is the concentration at which the activity in the assay is half-maximal.

Tumor necrosis factor (Homo sapiens), sequence (P01375 whole entry, looked up): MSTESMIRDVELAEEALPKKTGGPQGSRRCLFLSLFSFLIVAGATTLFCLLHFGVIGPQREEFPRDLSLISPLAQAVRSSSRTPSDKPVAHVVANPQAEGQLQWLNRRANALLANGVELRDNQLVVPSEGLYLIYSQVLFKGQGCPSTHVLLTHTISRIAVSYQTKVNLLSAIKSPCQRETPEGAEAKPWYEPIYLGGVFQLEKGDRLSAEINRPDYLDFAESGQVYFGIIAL

With `OCc1c[nH]c2ccccc12`, the half-maximal activity concentration (AC50) was 30.8 µM (active) in assay [1], 3.97 µM (active) in [2] and 3.97 µM (active) in [3]. The outcome in assay [4], in [5] and in assay [6] was inactive.
Regarding `NCC(F)(F)C(F)(F)C(F)(F)C(F)(F)F`, the result in assay [1], in assay [2], in assay [3], in assay [4], in [5] and in [6] was inactive.
`Cc1cccc(O)c1C`: the result in [1], in assay [2], in assay [3], in assay [4], in assay [5] and in assay [6] was inactive.
Regarding `OC(O)(C(F)C(O)(O)C(F)(F)F)C(F)(F)F`, the AC50 is 32.6 µM (active) and 39.1 µM (active) in assay [1]; 30 µM (active) in [2]; 53.3 µM (active) and 52 µM (active) in assay [3]. The result in [4], in [5] and in [6] was inactive.
For the molecule `O=C(Cl)C(F)(F)C(F)(F)C(F)(F)C(=O)Cl`, the outcome in assay [1], in assay [2], in [3], in assay [4], in [5] and in assay [6] was inactive.
In the case of `Nc1ccn([C@@H]2O[C@H](CO)[C@@H](O)[C@@H]2O)c(=O)n1`, the molecule was called inactive in [7] and in assay [8].
`C[Si](C)(C)C(F)(F)C(F)(F)C(F)(F)F`: the result in assay [1], in assay [2], in assay [3], in [4], in [5] and in assay [6] was inactive.
Take `CC(C)C(=O)Nc1ccc([N+](=O)[O-])c(C(F)(F)F)c1`: the result in assay [9] and in assay [10] was inactive.
